Measured values taken from PubChem BioAssay (NCI).
Values joined by “and” are separate entries in the source; they are usually repeats but may differ in a detail not shown here. Equal entries are not always repeated. About 83,000 compounds went through this panel and 20% of them were active in at least one assay; those are over-represented in the sample as a whole.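 Cell lines were cultured in 96-well plates, exposed to a single compound concentration, and assessed for percent growth 48 hours later.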 Active and inactive are the calls of the source. The calls were made as follows: active = growth percent below 10; inactive = the rest.

Test system: HL-60(TB) leukemia
Experiment: NCI-60 one-dose screen, 48 h (100 = growth as untreated, 0 = no growth, -100 = all killed)
Conditions: 10 µM unless noted

Compound | growth
COc1cc2nc(-c3ccc(C(F)(F)F)cc3)cc(OCCN3CCC(O)CC3)c2cc1OC | 68.6% (inactive)
COc1ccc(-c2coc3c(CO)c(O)ccc3c2=O)cc1 | -24.9% (active)
COc1cc(-c2cc(=O)oc3cc(O)ccc23)c(OC)c2c1OCO2 | 103% (inactive)
CCCCn1c(C)nc2ccc(Nc3nc(N4CCN(C)CC4)nc4nc[nH]c34)cc21 | 99.8% (inactive)
NC(=O)CN1C(=O)c2ccccc2C1=O | 96.6% (inactive)
Cc1cccc2nnc(-c3ccccc3)n12 | 99% (inactive)
COc1ccc(/C=C/C(=O)c2ccc(Nc3ccnc4cc(Cl)ccc34)cc2)cc1 | 17.5% (inactive)
O=C(Nc1ccc(Br)cc1F)c1cc(Cl)ccc1O | -42.4% (active)
COc1ccccc1CNCCCN1C(=O)c2ccc3c4c(ccc(c24)C1=O)C(=O)N(CCCNCCCCNCCCCN)C3=O | -37.8% (active)
C=C1C(=O)O[C@H]2[C@H]1CC/C(COC(=O)OC/C1=C/CC[C@@]3(C)O[C@H]3[C@H]3OC(=O)[C@@H](CN(C)C)[C@@H]3CC1)=C\CC[C@@]1(C)O[C@@H]21 | -43% (active)
O=C(NNc1ccc(-c2ccccc2)nn1)c1ccccc1 | 98.8% (inactive)
CC1CN(c2oc(-c3ccccc3)nc2C#N)CC(C)O1 (stereo not given) | 101% (inactive)
Cc1ccc(S(=O)c2ccc([N+](=O)[O-])c3nonc23)cc1 (stereo not given) | 33.2% (inactive)
Cc1cc(NC(=O)NC(=O)c2ccccc2N(C)C)ccc1Oc1ncc(Br)cn1 | -13.6% (active) and 20.7% (inactive)
CN(C)Cc1ccc(NC(=O)c2cncc(C#Cc3cnc(N)c4ncccc34)c2)cc1F | 83.7% (inactive)
Clc1ccc(-n2cnc3c(Cl)ncnc32)cc1Cl | 45.7% (inactive)
C#CCn1cc(C=C2C(=O)NC(=S)NC2=O)c2cc(Cl)ccc21 | -4.45% (active)
COc1ccc(-c2nn(Cc3ccccc3)c3c2-c2oncc2CC3)cc1OC | 87.7% (inactive)
O=C(O)CCCCSc1ncnc2nc[nH]c12 | 103% (inactive)
Nc1ccn(-c2ccc(Br)cc2)c(=O)n1 | 125% (inactive)

Compound | growth
CCCCCC(=O)OCC(=O)O[C@@H]1C[C@]2(C(C)C)O[C@@]1(C)[C@@H]1CC[C@@H](C)[C@H]1[C@@H]2OC(=O)/C=C/c1ccccc1 | 78.5% (inactive)
COc1ccc(Cc2nc3cc(OC)c(OC)cc3c(=O)[nH]2)cc1 | 16.4% (inactive)
O=c1oc2ccccc2cc1C1=NN=C(SCc2ccccc2)SC1 | 102% (inactive)
CNc1ccc(O)cc1 | 103% (inactive) and 93% (inactive)
C[N+](C)(C)c1ncnc2nc[nH]c12 | 91.8% (inactive)
CCCCCCNC(=O)Oc1ccc(/C(=C(/CC)Cc2ccccc2)c2ccc(OCCN(CC)CC)cc2)cc1 | 55.2% (inactive)
COc1cc(C(=O)n2nc(N3CCN(C)CC3)c3cc(N)ccc32)cc(OC)c1OC | 1.68% (active)
Nc1nc(=S)c2ncn(C3OC(CO)C(O)C3O)c2[nH]1 (stereo not given) | 96.4% (inactive) and 21.3% (inactive)
CC(O)Cn1cnc2c1c(=O)n(C)c(=O)n2C (stereo not given) | 97.1% (inactive)
CS(=O)(=O)c1ccc(-c2cnn3ccc(-c4cccc(S(=O)(=O)C5CC5)c4)nc23)cc1 | 24.3% (inactive)
CCn1cc(C(=O)N/N=C/c2cccs2)c(=O)c2cc(F)c(N3CCNC(C)C3)c(F)c21 (stereo not given) | 105% (inactive)
Fc1ccc(CNc2c3ccccc3nc3ccccc23)c(F)c1 | 58.3% (inactive)
COc1ccc(/C=N\NC(=O)c2cc(-c3ccc(Br)cc3)n(-c3ccc(S(N)(=O)=O)cc3)n2)cc1 | 33.5% (inactive)
CC1(C)NCCC[C@]2(C)[C@H]3CC[C@@H]4[C@H]5[C@H](C(=O)/C=C/c6ccccn6)CC[C@]5(CO)CC[C@@]4(C)[C@]3(C)CC[C@@H]12 | -31.8% (active)
Oc1c(Cl)cc(Cl)c(Cl)c1CNCCNCc1c(O)c(Cl)cc(Cl)c1Cl | -10.5% (active)
O=C1C(Cl)=C(Nc2ccc(O)cc2)C(=O)N1Cc1ccc(Cl)cc1 | 32.8% (inactive)
COc1cc(NC(C)CCCN2C(=O)c3ccccc3C2=O)c2ncccc2c1OC (stereo not given) | -96.9% (active)
COc1cc2cc(Oc3ccc(NC(=O)Nc4ccc(Cl)c(C(F)(F)F)c4)cc3)c(C)nc2cc1OCCN1CCCCC1 | 30.5% (inactive)
COc1cccc(CNc2ccc3ncnc(Nc4ccc(F)c(Cl)c4)c3c2)c1 | 93.6% (inactive)
O=C(/C=C/c1ccccc1)Oc1ccc(/C=C/c2cc(OC(=O)/C=C/c3ccccc3)cc(OC(=O)/C=C/c3ccccc3)c2)cc1 | 93% (inactive)
